Test results as given in PubChem BioAssay (NCATS).
Inconclusive results are not listed. A number with no mark means an inactive call. Activity calls are given as the source filed them.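 How the source made its calls: active means dose-dependent loss of cell ATP signal giving a full or clear fitted curve, ranked by lower potency value; inconclusive means weak partial curve or response only at the top dose; inactive means no loss of viability signal.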
Potency means the concentration at half of the fitted maximal effect.

Test: Cell Viability - Jurkat (AID 426);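 further: cells exposed to compound for 40 hours at 37 °C before ATP read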
Conditions: qHTS
Excerpt: NIH Chemical Genomics Center [NCGC]
NIH Molecular Libraries Screening Centers Network [MLSCN]
National Institutes of Environmental Health Sciences [NIEHS]
National Toxicology Program [NTP]
We have developed a 1536-well cell-based assay for quantitative high throughput screening (qHTS) against a number of cell lines to determine in vitro cytotoxicity of small molecules. This particular assay uses the Jurkat cell line (Clone E6-1) which is derived from the human T cell leukemia.
NCGC Assay Protocol Summary:
The CellTiter-Glo luminescent cell viability assay (Promega) is a homogeneous method to measure the number of viable cells in culture. The end point readout of this assay is based on quantitation of intracellular ATP, an indicator of metabolic activity, using the luciferase reaction. Luciferase catalyzes the oxidation of beetle Luciferin to oxyluciferin and light in the presence of ATP. The luminescent signal is proportional to amount of ATP present.
Using the CellTiter-Glo luminescent cell viability assay, the amount of cellular ATP was measured in the Jurkat cell line with complete culture medium following compound treatment for 40 hours. The assay was performed in opaque white Kalypsys 1536-well plates. In the screen, tamoxifen and doxorubicin were used as positive controls. Library compounds were measured for their ability to cause acute toxicity in the cell line, as reflected by a decrease in intracellular ATP levels, in a concentration-dependent manner. […] AC50 values were determined from concentration-response data modeled with the standard Hill equation.
qHTS protocol for CellTiter Glo Jurkat cellular assay
[Step] [Parameter] [Value] [Description]
1. Reagent; 5 uL; 5000 Jurkat cells/well
3. Controls; 23 nL; Tamoxifen 0.34 uM to 100 uM & Doxorubicin 0.02 nM to 100 uM
4. Time; 40 hr; 37 °C incubation
5. Reagent; 5 uL; CellTiter Glo reagent
6. Time; 20 min; Room Temperature
7. Detection; Luminescence; Viewlux plate reader
Keywords: cell viability, cytotoxicity, Jurkat cell line, luminescence, NTPHTS, NTPHTS_NCGC, NIEHS, EPA, DSSTox, MLSMR, MLSCN, NIH Roadmap, qHTS, NCGC
For `O=P1(N(CCCl)CCCl)NCCCO1` (configuration not stated), the Potency was > 92 µM. For `CC(C)c1cccc(C(C)C)c1O`, the Potency was > 92 µM. For `O=C(O)CCCc1ccc(N(CCCl)CCCl)cc1`, the Potency was 22.8 µM (active). With `CCOC(=O)CC(SP(=S)(OC)OC)C(=O)OCC` (configuration not stated) the Potency was > 92 µM. In the case of `CC(C)NC(C)C`, the Potency is reported as > 92 µM. For `NCCc1ccc(O)cc1`, the Potency was > 92 µM. In the case of `COP(=S)(OC)Oc1ccc(SC)c(C)c1`, the Potency is reported as > 92 µM. With `Nc1ccccc1C(=O)O` the Potency was > 92 µM. In the case of `C[C@]12CCC(=O)C=C1CC[C@@H]1[C@@H]2CC[C@]2(C)C(=O)CC[C@@H]12`, the Potency is reported as > 92 µM. For `Nc1ccccc1`, the Potency was > 92 µM. With `CN1C[C@H](C(=O)N[C@]2(C)O[C@@]3(O)[C@@H]4CCCN4C(=O)[C@H](Cc4ccccc4)N3C2=O)C=C2c3cccc4[nH]cc(c34)C[C@H]21` the Potency was 56.2 µM (active). For `COc1cc(OC)c(OC)cc1C=O`, the Potency was > 92 µM. In the case of `Oc1ccc(Cl)cc1`, the Potency is reported as > 92 µM. For `COC(=O)C(c1ccccc1)C1CCCCN1` (configuration not stated), the Potency was > 92 µM. For `C[C@]1(O)CC[C@H]2[C@@H]3CCC4=CC(=O)CC[C@]4(C)[C@@]3(F)[C@@H](O)C[C@@]21C`, the Potency was > 92 µM. In the case of `CCCC(C)(COC(N)=O)COC(N)=O`, the Potency is reported as > 92 µM. For `CCC(C)(C)c1ccc(O)cc1`, the Potency was > 92 µM.
